Data taken from PubChem BioAssay (NCI).
The panel holds about 83,000 compounds, 20% with a hit somewhere; the sample as a whole holds those more often.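 Cells were grown in 96-well plates and exposed to the test compound at a single concentration for 48 hours; results are reported as percent growth, with values below 10 considered active.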 Unmarked numbers belong to inactive results. Active and inactive are the calls of the source.

What was measured:
Experiment in all cases: NCI-60 one-dose screen, 48 h (100 = growth as untreated, 0 = no growth, -100 = all killed)
NCI-H23 lung = settings: 10 µM unless noted
NCI-H226 lung = settings: 10 µM unless noted
NCI-H322M lung = settings: 10 µM unless noted
HOP-62 NSCLC = settings: 10 µM unless noted
NCI-H460 lung = settings: 10 µM unless noted
HOP-92 NSCLC = settings: 10 µM unless noted
NCI-H522 lung = settings: 10 µM unless noted
A549/ATCC NSCLC = settings: 10 µM unless noted
786-0 renal = settings: 10 µM unless noted
COLO 205 colon = settings: 10 µM unless noted
DU-145 prostate = settings: 10 µM unless noted
K-562 leukemia = settings: 10 µM unless noted
MALME-3M melanoma = settings: 10 µM unless noted
MDA-MB-231 breast = settings: 10 µM unless noted
RXF 393 renal = settings: 10 µM unless noted
SF-268 CNS = settings: 10 µM unless noted
SF-295 CNS = settings: 10 µM unless noted
SF-539 CNS = settings: 10 µM unless noted
UACC-257 melanoma = settings: 10 µM
M14 melanoma = settings: 10 µM unless noted

SMILES	growth (NCI-H23 lung)	growth (NCI-H226 lung)	growth (NCI-H322M lung)	growth (HOP-62 NSCLC)	growth (NCI-H460 lung)	growth (HOP-92 NSCLC)	growth (NCI-H522 lung)	growth (A549/ATCC NSCLC)	growth (786-0 renal)	growth (COLO 205 colon)	growth (DU-145 prostate)	growth (K-562 leukemia)	growth (MALME-3M melanoma)	growth (MDA-MB-231 breast)	growth (RXF 393 renal)	growth (SF-268 CNS)	growth (SF-295 CNS)	growth (SF-539 CNS)	growth (UACC-257 melanoma)	growth (M14 melanoma)
COc1cc(Cn2c(SCCC(=O)Nc3ccc(F)cc3)nc3ccccc3c2=O)cc(OC)c1OC	90.5%	79%	81.1%	82.7%	96.8%	55.1%	53.8%	83.5%	90.5%	95.8%	101%	70.8%	91.7%	65.9%	74.3%	80.9%	88.2%	84.2%	93.2%	93%
CCOC(=O)[C@H](CSSc1ncnc2cc[nH]c12)NC(=O)[C@@H](C)c1ccc2cc(OC)ccc2c1	19.9%	39.9%	10.7%	23.2%	32.7%	46%	11.3%	59.9%	25.5%	3.67% (active)	33.4%	13.5%	56.2%	28.2%	57.9%	33.1%	16.7%	11.4%	28.2%	6.45% (active)
CC(C)C[C@H](NC(=O)[C@H](Cc1ccccc1)n1ccc(N2CCCCC2)cc1=O)B(O)O	19.7%	-68.7% (active)	70.7%	13.1%	34.7%	-10.1% (active)	-7.97% (active)	19%	28%	28.9%	41.3%	9.62% (active)	-23.8% (active)	-26.2% (active)	-54% (active)	-8.05% (active)	7.12% (active)	-11.5% (active)	-16.9% (active)	12.5%
COc1ccc(NC(=O)CSc2nc3ccccc3c(=O)n2Cc2cc(OC)c(OC)c(OC)c2)cc1	92.5%	88.3%	94.5%	91.4%	101%	58.8%	66.7%	99.3%	92.5%	107%	95.6%	79.8%	88.2%	73.8%	82.9%	85.1%	106%	79%	94.3%	99.4%
COc1ccc(-c2nc3sccn3c2-c2ccnc(NCCNS(=O)(=O)c3ccc(C(F)(F)F)cc3)n2)cc1	15.5%	4.55% (active)	37.1%	46.1%	15.4%	13.4%	-1.01% (active)	18.9%	18.4%	0.693% (active)	15.8%	6.19% (active)	8.25% (active)	16%	18.5%	0.178% (active)	-28.5% (active)	0.637% (active)	13.3%	10.1%
COc1ccc(C2SCC(=O)N2NC(=O)c2ccc(NC(=O)c3ccccn3)cc2)cc1OC (stereo not given)	102%	94.3%	95.2%	88.1%	113%	116%	81.8%	91.7%	97.2%	109%	105%	95.9%	105%	102%	103%	96.5%	101%	98.8%	92.2%	102%
O=c1c2cccc3c(Nc4ccc(F)cc4)ccc(c32)c2nc3ccccc3n12	83.8%	92.7%	67.8%	87.5%	77.9%	53.2%	82%	96.1%	97.5%	84.5%	95.5%	89.5%	94.1%	70.9%	98%	95.3%	109%	83.8%	86.2%	96.7%
CCCC(C(=O)OCC)C(C)OC(=O)OCC (stereo not given)	100%	101%	100%	93.3%	113%	90.2%	86.1%	104%	99.5%	103%	106%	81.6%	85.9%	105%	96.3%	96.9%	84.7%	107%	97.5%	97.6%
COc1cc(NC(=O)c2cc3ccccc3nc2Nc2ccc(F)cc2)cc(OC)c1OC	39.8%	43%	65.8%	83.2%	40.3%	28.5%	49.8%	42.8%	53.5%	38%	69.8%	37.3%	66.7%	51.2%	50.6%	50.9%	39.5%	40.5%	27.6%	30.2%
CCCCCC(=O)OCc1ccccc1	102%	103%	102%	97%	109%	96.3%	85.7%	106%	96.9%	106%	103%	84.9%	85.9%	109%	105%	97.2%	99.8%	98.8%	96.8%	94.9%
COc1cccc(-c2nc3sccn3c2-c2ccnc(NCCCNS(=O)(=O)c3ccccc3)n2)c1	36.1%	23.3%	75.3%	119%	53.7%	56.5%	27.3%	51.8%	62.6%	21.3%	52.1%	25.5%	36.4%	59.5%	67.1%	62.7%	55%	70.4%	65.7%	25.2%
COc1ccc(C(=O)c2cc(OC)c(OC)c(OC)c2)cc1/C=C/C(=O)c1ccc(OC)c(OC)c1	32.2%	55.6%	54.7%	58.6%	18.4%	39.4%	3.99% (active)	57.1%	55.9%	31.3%	-4.98% (active)	12.3%	56.6%	26.1%	29.3%	17%	-46.2% (active)	-23.5% (active)	49.1%	36.2%
O=C(CCCn1c2c(sc3ccccc32)c(=O)n2nnc(-c3ccccc3)c12)NCCc1cnc[nH]1	23.4%	98.5%	-34.1% (active)	-7.01% (active)	-93.2% (active)	-75.7% (active)	-95.8% (active)	-75.3% (active)	-85.2% (active)	-3.8% (active)	-100% (active)	78.7%	-76.1% (active)	-47.2% (active)	-66.9% (active)	-48.9% (active)	-42.6% (active)	-97.3% (active)	-7.05% (active)	-80.6% (active)
O=C(O)C(Cc1ccccc1)N1C(=O)/C(=C/C(Cl)=C/c2ccc([N+](=O)[O-])cc2)SC1=S (stereo not given)	16.1%	71.2%	70.9%	47.7%	50.1%	20%	0.83% (active)	81.2%	-31.6% (active)	17.4%	35%	9.61% (active)	3.53% (active)	29.5%	-47.1% (active)	19.2%	88.8%	29.6%	18.1%	-13.7% (active)
Cc1nc2sccn2c1-c1csc(Nc2ccccc2Cl)n1	38.2%	57.7%	64.4%	54.2%	35.3%	60.9%	41.9%	34.4%	55.3%	41.6%	68.2%	12.5%	56.2%	66.5%	67.2%	71.3%	36.2%	52%	46%	36.9%
Cc1ccc(C(=O)c2sc3nc4c(cc3c2N)CCCC4)c(C)c1	35.1%	60.1%	29.5%	39.6%	14%	27.4%	-0.883% (active)	19.2%	35.2%	3.68% (active)	6.18% (active)	11.9%	27%	21.3%	-16% (active)	44.1%	-4.3% (active)	-25% (active)	57.6%	30.6%
